Assay outcomes (PubChem)
ALDH1A1 inh: qHTS Assay for Inhibitors of Aldehyde Dehydrogenase 1 (ALDH1A1). AID 1030, 2008. Potency, µM (doses to about 75.3 µM), most hits filed as inhibitors. Purified ALDH1A1, NADH fluorescence, propionaldehyde substrate. hit rate 7.3% among 220,000
IMPase Li cell: qHTS Assay for Identifying the Cell-Membrane Permeable IMPase Inhibitors: Potentiation with Lithium. CHO-M1 cells, IP1 TR-FRET (IP-One), carbachol + lithium. Potency, µM (doses to about 59.4 µM), usual class: inhibitors. hit rate 0.35% among 210,000. AID 1457, 2008; active = well fitted inhibition curve with a large enough effect; inconclusive = small, poorly fitted or top-dose-only effect; inactive = no such curve, though single readings can be large or run the other way;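 note: IP1 builds up when IMPase is blocked and the TR-FRET signal falls; nearly all actives have a fitted effect of over 50% in size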
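Test compounds were applied to CHO-M1 cells previously cultured for 16–30 h at 2000 per well. A small lithium amount accompanied them; after 30 min at 37C, IP1 was quantified by TR-FRET.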
PNC assembly inh: High Content Assay for Compounds that inhibit the Assembly of the Perinucleolar Compartment; PC3M PTB-GFP, PNC prevalence imaging, 16 h; stronger effect = lower value; activity change (PNC), negative = inhibition, % at 10 µM; hit rate 3.1% among 140,000; AID 2417, 2010;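 active = readout at or below -70, meaning at least 70% loss of cells showing the perinucleolar compartment, a nuclear body marking cancer cells; inconclusive = readout between -30 and a set limit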
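Read-out is percentage of cells bearing a perinucleolar compartment, from automated 20x imaging of fixed, Hoechst-stained PC3M PTB-GFP cells. Cells were seeded 4 h, then exposed 16 h to compound (23 nl of library stock) in duplicate plates.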
HPGD block: qHTS Assay for Inhibitors of HPGD (15-Hydroxyprostaglandin Dehydrogenase); 15-hydroxyprostaglandin dehydrogenase [NAD(+)] (Homo sapiens), P15428; purified HPGD, NADH fluorescence kinetic, PGE2 substrate; Potency, µM, hits mostly inhibitors; hit rate 4.3% among 150,000; AID 894, 2007
Target sequence (P15428 whole entry, looked up): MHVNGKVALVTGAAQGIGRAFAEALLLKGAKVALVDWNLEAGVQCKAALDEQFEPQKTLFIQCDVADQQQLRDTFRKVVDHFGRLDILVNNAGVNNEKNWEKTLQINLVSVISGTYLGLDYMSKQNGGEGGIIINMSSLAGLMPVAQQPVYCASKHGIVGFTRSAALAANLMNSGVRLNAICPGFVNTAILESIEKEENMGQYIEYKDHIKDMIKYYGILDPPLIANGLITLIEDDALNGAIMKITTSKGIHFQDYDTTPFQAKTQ
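20 nM HPGD preincubated 15 min at room temperature with compound in 50 mM Tris-HCl pH 8, 0.01% Tween 20. Started with 1 mM NAD+ and 30 uM prostaglandin E2; NADH fluorescence (360/450 nm) read 5 times over 30-s intervals, last minus first.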
IMPase cell inh: qHTS Assay for Identifying the Cell-Membrane Permeable IMPase Inhibitors; Inositol monophosphatase 1 (Rattus norvegicus), P97697; CHO-M1 cells, IP1 accumulation, HTRF TR-FRET ratio; inhibition (IP1 accumulation), % at 46.1 µM; 120,000 tested, under 10 active; active = well fitted curve in the direction sought with a large enough effect in the signal ratio, not every such curve was filed as active; inconclusive = small, poorly fitted or top-dose-only effect, or a change in a side signal; inactive = no such curve, though single readings can be large or run the other way; the % refers to the signal ratio;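 note: cells stimulated with carbachol in lithium chloride buffer; higher means more IMPase inhibition seen as more IP1 and lower FRET ratio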
Target sequence (P97697 whole entry, looked up): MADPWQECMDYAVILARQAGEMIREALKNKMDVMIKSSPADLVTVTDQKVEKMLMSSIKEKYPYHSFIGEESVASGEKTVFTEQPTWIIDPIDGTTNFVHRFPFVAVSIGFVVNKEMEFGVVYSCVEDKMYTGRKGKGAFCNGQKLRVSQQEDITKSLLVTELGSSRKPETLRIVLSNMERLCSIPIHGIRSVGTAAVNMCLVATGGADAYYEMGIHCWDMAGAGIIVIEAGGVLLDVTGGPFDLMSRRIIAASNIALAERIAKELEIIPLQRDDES
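Seeded CHO-M1 cells were dosed with compound at up to 46 uM, stimulated with carbachol for 30 min, then lysed in IP-One detection reagents. Higher IP1 lowers the TR-FRET signal.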
A number is an active result; 0 = inactive; ? = inconclusive; - = no result shown; [ ] = remark or other dose. A selection: hits, their analogues and other compounds. The true share with any hit is near 11%. Unless noted, calls come from the whole dose curve; as a rule, active = well fitted inhibition curve with a large enough effect (not every such curve was filed as active); inconclusive = small, poorly fitted or top-dose-only effect, or another doubt; inactive = no such curve, though single readings can be large or run the other way.

SMILES | ALDH1A1 inh | IMPase Li cell | PNC assembly inh | HPGD block | IMPase cell inh
Cc1ccc(C(=O)N/C(=C\c2cccs2)C(=O)NCC2CCCO2)cc1C (configuration not stated) | ? | 0 | 0 | 0 | -
NC(=O)/C(=C\c1ccccc1)NC(=O)c1ccc(NC(=O)c2ccccc2)cc1 | 0 | - | - | - | -
O=C(O)CCN1C(=O)C(=C2CCCCCC2)SC1=S | ? | 0 | ? | 0 | 0
CC(C)(C)C(=O)NC(=S)Nc1cc(C(F)(F)F)ccc1N1CCOCC1 | 19µM | 0 | 0 | 0 | 0
Cc1cc([N+](=O)[O-])ccc1NC(=S)NC(=O)Cc1ccccc1 | ? | 0 | 0 | 17.8µM | 0
CCCC1(C(=O)OC)C=C2C(=C(C(C)C)C(=O)C2C)CN1 (configuration not stated) | ? | 0 | - | 0 | -
CCCCc1n[nH]c2c1/C(=N/O)CC(c1ccccc1)C2 (configuration not stated) | 0 | 0 | 0 | 2.5µM | 0
CCCCSc1nnc(-c2ccccc2N)c(=O)[nH]1 | 1.6µM | - | ? | 0 | 0
COc1ccc(Nc2nc(OC)nc(N3CCOCC3)n2)cc1 | 0 | 0 | - | - | -
O=[N+]([O-])c1cccc(Cl)c1NCCNS(=O)(=O)c1ccccc1 | 11µM | 0 | ? | 0 | 0
CC(C)(C)c1ccc(CN2N=Nc3ccccc3S2(=O)=O)cc1 | 22.4µM | 0 | 0 | ? | 0
Cc1cc(C(=O)N/N=C/C=C/c2cccc([N+](=O)[O-])c2)n[nH]1 | 0 | 0 | - | - | -
C/C(=N\NC(=O)COc1ccc(C(C)(C)C)cc1)c1cc2ccccc2o1 | 0 | 0 | 0 | ? | -
CN(C)CCOC(=O)[C@@H](c1ccccc1)C1(O)CCCC1 | 0 | 0 | - | 0 | 0
C=CCC(O)CC1C2C(CC(O)CC=C)C3C1C3C2OC(C)(C)C (configuration not stated) | 0[13.5 µM] | - | - | - | -
O=C(O)CC1(CC(=O)Nc2ccc(Oc3cccc(C(F)(F)F)c3)nc2)CCCC1 | 7.94µM | - | - | - | -
CCOC(=O)N1CCN(C2=CC(=O)OC23CCCCC3)CC1 | ? | 0 | 0 | 0 | 0
Cc1ccc(NS(=O)(=O)c2ccc(Br)s2)cc1S(=O)(=O)N1CCOCC1 | 11µM | 0 | - | - | -
N#CC1=C(N)NC(SCc2ccc(F)cc2)=C(C#N)C12CCCCC2 | ? | 0 | 0 | 0 | 0
O=C(Oc1oc(-c2ccco2)nc1C=Nc1ccccc1)c1ccco1 | ? | 0 | ? | 2µM | 0
CC(C)n1c(SCC(N)=O)nc2c1c(=O)[nH]c(=O)n2C | 22.4µM | 0 | 0 | ? | 0
Cc1cc(Cl)ccc1OCCCC(=O)NCC1CCCO1 (configuration not stated) | 0 | 0 | ? | 11.2µM | 0
O=C(O)CSc1nnc(Cn2nnc3ccccc32)n1CCc1ccccc1 | 0 | 0 | ? | ? | 0
O=C(CSc1nc(C2CCCCC2)nc2ccccc12)NCc1ccc2c(c1)OCO2 | 0 | 0 | 0 | 0 | 0
CCn1c(=O)cc(SCC(=O)NCc2ccco2)c2ccccc21 | ? | ? | 0 | ? | 0
SMILES | ALDH1A1 inh | IMPase Li cell | PNC assembly inh | HPGD block | IMPase cell inh
CNS(=O)(=O)c1ccccc1C(=N)c1ccccc1 | 0[13.5 µM] | 0 | - | 0 | -
COC(=O)[C@@]1(Cc2ccc(F)cc2)[C@H]2c3cc(C(=O)N4CCCC4)n(Cc4cc(F)cc5c4OCOC5)c3C[C@H]2CN1C(=O)c1ccccc1 | 0 | 0 | - | 0 | -
Cc1nc(=O)cc(-c2ccccc2)n1-c1ccccc1 | 0 | 0 | -108 | 0 | 0
COc1cccc2c1OC(=O)CC2c1ccccc1C (configuration not stated) | 0 | 0 | - | ? | -
COc1cc2c(cc1OC)C(=S)NC1(CCCC1)C2 | ? | 0 | - | - | -
O=C(O/N=C1\CCS(=O)(=O)c2sccc21)c1ccccc1 | 13µM | 0 | ? | 0 | 0
O=C(O)Cc1sc(-c2ccccc2Cl)nc1-c1ccccc1 | ? | 5µM | - | - | -
Cc1cccc(-n2c(=O)c3c4c(sc3n3cnnc23)CCCC4)c1 | - | - | - | - | 0
CC(=O)N1CCCc2cc(S(=O)(=O)CCC(=O)N3CCN(c4cccc(C)c4)C(C)C3)ccc21 (configuration not stated) | 18µM | 0 | 0 | 0 | 0
O=c1c2ccccc2c2ccccc2c(=O)n1Cc1ccco1 | 0 | 0 | 0 | 0 | 0
Cc1ccc(Oc2c(C(F)(F)F)oc3c(CN4CCC(C)CC4)c(O)ccc3c2=O)cc1 | - | - | - | - | 0
CCOC(=O)c1cnc(SC)nc1Sc1ccccc1 | ? | 0 | 0 | 0 | 0
CC(=O)N1CCc2c(sc(NC(=O)c3ccc([N+](=O)[O-])o3)c2C#N)C1 | 3.2µM | 0 | - | - | -
CCOC(=O)C1C(=O)C=C(c2ccc(C)cc2)CC1c1ccco1 (configuration not stated) | ? | 0 | 0 | 0 | 0
O=C1CC2(CCCC2)CC(=O)N1CCCCNCC1COc2ccccc2O1 (configuration not stated) | ? | 0 | - | - | -
COc1cccc(C(=O)COc2ccc3c(C)c(Cc4ccccc4)c(=O)oc3c2C)c1 | 0 | 0 | -100 | 0 | -
CO/N=C(/C)CCC(=O)OC[C@@H]1O[C@H](c2ccccc2)C=C[C@@H]1Oc1ccc(OC)cc1 | 0[13.5 µM] | - | - | - | -
O=C(NCCc1ccc(F)cc1)c1cc(=O)c2ccccc2o1 | 0 | 0 | - | - | -
C=CCn1c(=S)[nH]c2scc(-c3ccc(C)o3)c2c1=O | ? | 0 | - | - | -
O=C(COc1ccc(-c2nnco2)cc1)N1CCN(S(=O)(=O)c2ccccc2)CC1 | 0 | 0 | -81 | 0 | 0
Cc1cc(S(=O)(=O)N2CCCOC2CNC(=O)C(=O)NCc2ccco2)ccc1F (configuration not stated) | 10µM | ? | - | - | -
CN1CCN(c2ccc(S(=O)(=O)N3CCCCC3)cc2NC(=O)Cc2ccc(Cl)cc2)CC1 | ? | 0 | 0 | 0 | 0
CCCCNS(=O)(=O)c1ccc2nc(-c3cccnc3)cc(C(=O)NCCCOCC)c2c1 | 0 | 11µM | - | - | -
O=C(CCS(=O)(=O)Cc1ccccc1)N1CCN(c2ccccc2)CC1 | ? | 0 | 0 | 0 | 0
Cc1ccccc1C(=O)Nc1nnc(SC(C)C)s1 | 15.8µM | 0 | - | - | -
SMILES | ALDH1A1 inh | IMPase Li cell | PNC assembly inh | HPGD block | IMPase cell inh
CCOC(=O)CNC(=S)N(Cc1ccccc1F)C1CCCCC1 | ? | 0 | - | - | -
N[C@@H](CSS(=O)(=O)O)C(=O)O | 0 | 0 | - | 28µM | 0
C[C@H]1Cc2c(COc3ccccc3)nc3c(c2CO1)CN(S(=O)(=O)c1ccc(C#N)cc1)CC3 | 0[13.5 µM] | 0 | - | 0 | -
Cc1ccc(N/N=C/c2ccc(N3CCOCC3)cc2)cc1C | ? | 0 | 0 | ? | 0
O=C(COc1ccc(Cl)cc1)N1CCN(c2ncccn2)CC1 | 0 | 0 | 0 | 0 | 0
COc1ccc2[nH]c3c(=O)n(Cc4ccc(C(=O)N5CCCC5)cc4)c(=S)[nH]c3c2c1 | 0 | 0 | - | - | -
Cn1cc(CNC(=O)C23CC4CC(CC(C4)C2)C3)cn1 | 5µM | 0 | 0 | 0 | 0
Cc1ccccc1C(=O)N1CCN(c2ncnc3c2cnn3-c2ccccc2)CC1 | 7.9µM | 0 | 0 | 0 | 0
